{"source": "PubChem BioAssay (Tox21)", "note": "Records with an inconclusive call do not appear. The source made the active and inactive calls. Calls come from the whole dose curve. % is set by controls: 0 for no effect and ±100 for the full control effect."}
{"experiment": "qHTS assay to identify small molecule agonists of the NFkB signaling pathway - cell viability counter screen (AID 1159515); note: nearly all actives have a fitted effect of over 55% in size", "details": "NFkB-bla ME-180 viability, CellTiter-Glo luminescence, 5 h; series mostly up to 61 µM; activity, negative = cytotoxic: at the top concentration", "method_in_brief": "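Luminescence from CellTiter-Glo (30 min, room temperature) gives viability, measured in the same wells as the beta-lactamase reporter read. Cells were NFkB-bla ME-180, 2,000 per well, treated 5 hr with compounds.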"}
{"smiles": "NNc1nnc(NN)c2ccccc12", "activity, negative = cytotoxic": "-16.2% (inactive)"}
{"smiles": "C=CCCCCCCCCCCCC", "activity, negative = cytotoxic": "-1.44% (inactive)"}
{"smiles": "O=C(O)c1ccc(Cl)cc1Cl", "activity, negative = cytotoxic": "2.35% [at 78.8 µM] (inactive)"}
{"smiles": "O=C1CC(c2ccc(Cl)cc2)CC(=O)N1", "activity, negative = cytotoxic": "13.5% (inactive)"}
{"smiles": "Cc1nc2n(c(=O)c1CCN1CCC(c3noc4cc(F)ccc34)CC1)CCC[C@H]2O", "activity, negative = cytotoxic": "0.0691% [at 28.5 µM] (inactive)"}
{"smiles": "CN(C)C(=O)CNC(=O)Cc1ccccc1", "activity, negative = cytotoxic": "-18% (inactive)"}
{"smiles": "C=C(C)C(=O)OCC(C)(C)COC(=O)C(=C)C", "activity, negative = cytotoxic": "-5.17% (inactive)"}
{"smiles": "O=C(O)c1cc(Cl)cc([N+](=O)[O-])c1Cl", "activity, negative = cytotoxic": "6.81% (inactive)"}
{"smiles": "O=S(=O)(O)c1ccc2cc(O)c(S(=O)(=O)O)cc2c1", "activity, negative = cytotoxic": "-1.25% (inactive)"}
{"smiles": "On1nnc2ccccc21", "activity, negative = cytotoxic": "-14.7% (inactive)"}
{"smiles": "CN=C(NC#N)Nc1ccc(C2=NNC(=O)CC2C)cc1", "note": "(configuration not stated)", "activity, negative = cytotoxic": "-10.8% (inactive)"}
{"smiles": "CC(=O)Nc1cccc(C)c1", "activity, negative = cytotoxic": "-10.5% [at 78.8 µM] (inactive)"}
{"smiles": "CCc1ccc(C=O)cc1", "activity, negative = cytotoxic": "-1.67% (inactive)"}
{"smiles": "CC/C=C\\CC1=C(C)CCC1=O", "activity, negative = cytotoxic": "8.5% (inactive)"}
{"smiles": "OC[C@H](Cc1cccc(O)c1)[C@H](CO)Cc1cccc(O)c1", "activity, negative = cytotoxic": "-5.16% [at 78.8 µM] (inactive)"}
{"smiles": "COc1ccc(Br)c(C)c1", "activity, negative = cytotoxic": "-5.66% [at 78.8 µM] (inactive)"}
{"smiles": "Cc1ccc(C=O)cc1C", "activity, negative = cytotoxic": "3.03% (inactive)"}
{"smiles": "CCCC/C=C\\CCCCCCCCCC=O", "activity, negative = cytotoxic": "4.07% (inactive)"}
{"smiles": "COc1cc2c(cc1OC)[C@@H]1CC(=O)[C@@H](CC(C)C)CN1CC2", "activity, negative = cytotoxic": "1.08% (inactive)"}
{"smiles": "c1ccc2nccnc2c1", "activity, negative = cytotoxic": "-1.14% [at 78.8 µM] (inactive)"}
{"smiles": "Cc1ccc2ccc(Cl)cc2n1", "activity, negative = cytotoxic": "2.79% (inactive)"}
{"smiles": "CC(=O)OC(C)OC(=O)C(C)c1ccc(-c2ccccc2)c(F)c1", "note": "(configuration not stated)", "activity, negative = cytotoxic": "-12.6% (inactive)"}
{"smiles": "CC(C)(C)c1nnc(NS(=O)(=O)c2ccc(N)cc2)s1", "activity, negative = cytotoxic": "-3.25% (inactive)"}
{"smiles": "CCn1ccc(NS(=O)(=O)c2ccc(N)cc2)nc1=O", "activity, negative = cytotoxic": "-5.9% (inactive)"}
{"smiles": "COc1ccc2c(c1)C(=O)N(CCc1ccc(S(=O)(=O)NC(=O)NC3CCCCC3)cc1)C(=O)C2(C)C", "activity, negative = cytotoxic": "-11.1% (inactive)"}
{"smiles": "Cc1ccc2c(c1)OCC(=O)CO2", "activity, negative = cytotoxic": "11.1% (inactive)"}
{"smiles": "Cc1ccc(S(=O)(=O)O)c(C)c1", "activity, negative = cytotoxic": "6.8% (inactive)"}
{"smiles": "Cc1cc2cc3c(C)cc(=O)oc3c(C)c2o1", "activity, negative = cytotoxic": "0.801% (inactive)"}
{"smiles": "COc1nccnc1NS(=O)(=O)c1ccc(N)cc1", "activity, negative = cytotoxic": "10.5% (inactive)"}
{"smiles": "C=C(C)C1CCC(C)(O)CC1", "note": "(configuration not stated)", "activity, negative = cytotoxic": "9.6% (inactive)"}
{"smiles": "CC(C)N(c1ccccc1)C(C)C", "activity, negative = cytotoxic": "-12.4% (inactive)"}
{"smiles": "CC(C)c1ccc2cc(C(C)C)ccc2c1", "activity, negative = cytotoxic": "-0.506% (inactive)"}
{"smiles": "C=C(C)C(=O)OCCOP(=O)(O)OCCOC(=O)C(=C)C", "activity, negative = cytotoxic": "2.21% (inactive)"}
{"smiles": "Cc1cc(Cl)c(C)cc1Cl", "activity, negative = cytotoxic": "-0.138% (inactive)"}
{"smiles": "O=C(O)Cc1cn(-c2ccccc2)nc1-c1ccc(Cl)cc1", "activity, negative = cytotoxic": "2.39% (inactive)"}
{"smiles": "COC(=O)CCc1ccc(OCC(O)CNC(C)C)cc1", "note": "(configuration not stated)", "activity, negative = cytotoxic": "3.08% (inactive)"}
{"smiles": "COc1ccc(-c2cc(=O)c3c(O)cc(O[C@@H]4O[C@H](CO[C@@H]5O[C@@H](C)[C@H](O)[C@@H](O)[C@H]5O)[C@@H](O)[C@H](O)[C@H]4O)cc3o2)cc1O", "activity, negative = cytotoxic": "11.2% (inactive)"}
